HT1080 IDH1KD tx: qHTS for induction of synthetic lethality in tumor cells producing 2HG: qHTS for the HT-1080-IDH1KD cell line. AID 686971, 2013. HT-1080 IDH1 knockdown viability, ATP luminescence, 48 h. Potency, µM (top dose mostly 46.1 µM), inactives show at the highest dose activity, negative = toxicity, actives largely listed as cytotoxic. actives 2% (n = 360,000);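 further: 0% = DMSO wells and -100% = cell-free medium wells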
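CellTiter-Glo luminescence after 48 h compound exposure at 37 degrees C of IDH1-knockdown HT-1080 cells in 5% FBS RPMI. %Activity scaled between DMSO wells and cell-free media wells, with curves fitted and assigned curve classes.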
HT1080-NT tox: qHTS for induction of synthetic lethality in tumor cells producing 2HG: qHTS for the HT-1080-NT fibrosarcoma cell line. HT-1080-NT fibrosarcoma viability, CellTiter-Glo ATP luminescence, 48 h. Potency, µM (highest dose often 46.1 µM), for the others: at the highest dose activity, negative = less viability, usual class: cytotoxic. actives 1.6% (n = 360,000);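 further: NT is the 2HG producing partner of a matched IDH1 knockdown line; 0% = DMSO-treated cells and -100% = media-only wells without cells; nearly all actives have a fitted effect of over 55% in size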
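HT-1080-NT; 750 cells/well; 5% FBS RPMI; 48 h compound, 37 degrees C; CellTiter-Glo luminescence; curve fitting and curve-class assignment.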
KB-3-1 cytotox: qHTS assay for MDR1-selective chemotherapeutics: Primary screen using the parental adenocarcinoma cell KB-3-1; Potency, µM (titrated, usually from 46.1 µM), actives largely listed as cytotoxic; AID 1347075, 2019; actives 1.4% (n = 400,000); KB-3-1 viability, CellTiter-Glo ATP luminescence, 72 h; further: on the % scale 0 is the no-effect control and ±100 the full control effect; nearly all actives have a fitted effect of over 60% in size
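Cytotoxicity in the drug-sensitive parental line KB-3-1 was scored as loss of CellTiter-Glo luminescence following 72 h incubation with compound. Values come from curve fitting of normalized concentration-response data.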
MCF10A rerep: A quantitative high throughput screen for small molecules that induce DNA re-replication in MCF 10a normal breast cells | MCF 10A DNA re-replication, Hoechst nuclear intensity, 48 h | Potency, µM (top dose mostly 46.1 µM), for inactives: at the top dose activity, positive = re-replication, hits mostly activators | actives 2.9% (n = 350,000); further: % of control where 0% means no effect; nearly all actives have a fitted effect of over 50% in size
SW480 rerep: A quantitative high throughput screen for small molecules that induce DNA re-replication in SW480 colon adenocarcinoma cells. SW480 DNA re-replication, Hoechst DNA content imaging, 48 h. Potency, µM (doses to about 46.1 µM), for inactives: at the highest dose re-replication activation, most hits filed as activators. actives 1.8% (n = 340,000). AID 624297, 2012; further: % of control where 0% means no effect; nearly all actives have a fitted effect of over 55% in size
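Hoechst fluorescence of nuclei (405 nm excitation, 500-530 nm emission) measured by plate-scanning imager after 48 hr compound exposure at 37 C; re-replication scored as increased number of nuclei with elevated intensity.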
KB-V1 cytotox: qHTS assay for MDR1-selective chemotherapeutics: Primary screen using the drug-selected MDR subline cells KB-V1; KB-V1 MDR cells viability, CellTiter-Glo, 72 h; Potency, µM (highest dose often 46.1 µM), hits mostly cytotoxic; actives 3.4% (n = 400,000); AID 1347076, 2019; further: on the % scale 0 is the no-effect control and ±100 the full control effect; nearly all actives have a fitted effect of over 60% in size
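KB-V1, DMEM (no phenol red) + 10% FBS; cpd pin-transferred, titration series; 72 h, 37 degrees C; CellTiter-Glo, luminescence. Data normalized, curve-fit.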
An asterisk follows results filed as active; i = inactive; ? = inconclusive; · = no result shown; [ ] = another dose, or the depositor's remark. Only some compounds are listed: those with a hit (about 8% of all), similar ones and a draw of the others. The call rests on the fitted dose curve; in most records, active means well fitted curve in the direction sought with a large enough effect; inconclusive means small, poorly fitted or top-dose-only effect, or another doubt; inactive means no such curve, though single readings can be large; an effect the other way counts as inactive or inconclusive. Potency means the concentration at half of the fitted maximal effect.

SMILES	HT1080 IDH1KD tx	HT1080-NT tox	KB-3-1 cytotox	MCF10A rerep	SW480 rerep	KB-V1 cytotox
O=C(Cc1ccccc1)NCC(=O)N/N=C/c1ccc([N+](=O)[O-])s1	?	-24.8%	?	5.1%	14.6µM*	?
Cc1cc(C)n2c(Br)c(CSc3nc4ccccc4o3)nc2n1	1.7%	-5.4%	i	6.0%	-5.3%	20.6µM*
CN(C(=O)CN1C(=O)S/C(=C\c2cccc(Cl)c2)C1=O)C1CCS(=O)(=O)C1 (stereo not given)	-1.7%	-6.0%	i	23.1µM*	-2.7%	i
O=S(=O)(NC1CC1)c1ccc(S(=O)(=O)N2CCCC3(CCCCC3)C2)cc1	-4.6%	7.4%	i	14.6µM*	?	i
Nc1nnc(CCS(=O)(=O)c2ccc(Br)cc2)s1	-3.7%	-2.5%	i	-0.5%	-10.2%	i
CCc1ccc2oc(C(=O)Nc3cc(C)ccc3C)cc(=O)c2c1	·	·	i	·	·	i
O=C(/C=C/Nc1ccccc1Oc1ccccc1)c1ccco1	-10.0%	-0.7%	i	14.6µM*	-6.5%	?
CCOC(=O)c1cnn(CCOC(=O)c2ccccc2)c1NC(=O)c1ccccc1	-6.0%	-1.2%	i	0.3%	0.9%	10.3µM*
CCOC(=O)Cn1c2c(c(=N)c3c1CCC3)CCC2	-23.3%	-4.1%	?	3.0%	-3.1%[9.22 µM]	i
CC(C)c1ccc(NC(=S)NCCc2c[nH]c3ccccc23)cc1	?	-25.6%	?	14.6µM*	38.4%	?
COc1ccc(C(=O)Nc2ccccc2C(=O)NCc2cccnc2)cc1OC	0.7%	-0.1%	·	4.4%	9.6%	·
Cc1ccccc1NC(=S)NCCc1c[nH]c2ccccc12	-0.5%	-1.9%	i	8.5%	7.8%	i
CC1(C)N=C(N)N=C(N)N1c1ccccc1	1.64µM*	3.66µM*	?	?	17.4%	?
CN(CC(=O)Nc1ccc(Cl)c(Cl)c1)C(=O)C1CCCC1	-5.0%	-7.1%	i	3.6%	1.1%	i
CCCCn1c(CCC(=O)O)nc2c1c(=O)[nH]c(=O)n2CCC	13.1%	21.0%	i	-1.8%	-2.8%	i
c1ccc(C2=NN(c3ccccc3)CC2)cc1	2.5%	0.0%	i	20.6µM*	16.4µM*	i
O=C1/C(=C/c2ccc(F)cc2)SC(=S)N1Nc1ncc(C(F)(F)F)cc1Cl	-8.5%	-8.1%	i	3.66µM*	?	i
C(=N\N1CCN(C2c3ccccc3-c3ccccc32)CC1)/c1ccccn1	-1.1%	-0.9%	?	?	-1.2%	18.4µM*
CC(=O)O[C@H]1[C@@H](O)[C@H](O)[C@H](Oc2c(O)c(C)c3c4c2[C@@H](C)CC[C@@H]4[C@@H](C)C[C@H]3C=C(C)C)O[C@H]1C	?	?	?	?	-13.0%	25.9µM*
CCN1C(=O)N[C@H](c2ccccc2)C(C(C)=O)=C1C	0.0%	0.0%	i	6.9%	-18.2%	i
CCOC(=O)C1=C(C)OC(N)=C(C#N)C1c1ccsc1 (stereo not given)	-10.3%	?	i	14.4%	-1.5%	i
COC(=O)C1=C(C)Nc2[nH]c(=S)[nH]c(=O)c2C1c1ccc(OC)cc1 (stereo not given)	2.4%	2.1%	i	5.1%	-14.1%	i
Cc1cc(/C=N/n2cnnc2)c(C)n1-c1ccc2c(c1)OCO2	-16.3%	-2.1%	i	10.6%	-9.1%	5.17µM*
Cc1ccc2[nH]cc(C(=O)CN3CCN(c4ccccc4F)CC3)c2c1	-4.6%	11.3%	i	28.2%	1.4%	10.3µM*
Cc1ccc2c(c1)c1c3n2CCN(C(=O)Cn2c(-c4ccccc4)noc2=O)C3CCC1 (stereo not given)	-24.4%	-12.9%	i	-2.4%	0.4%	4.11µM*
SMILES	HT1080 IDH1KD tx	HT1080-NT tox	KB-3-1 cytotox	MCF10A rerep	SW480 rerep	KB-V1 cytotox
CN(C)CCN(C(=O)/C=C/c1cccs1)c1nc2c(F)cc(F)cc2s1	-100.0%	?	?	?	?	i
CCCNC(=O)C(=O)NCC(c1ccc2c(c1)OCO2)N1CCOCC1 (stereo not given)	·	·	i	·	·	i
O=C1/C(=C\c2ccc(Br)o2)SC(=Nc2ccccc2)N1c1ccccc1	-0.2%	3.8%	i	9.2%	1.4%	9.2µM*
COc1ccc(CCNC(=O)c2cc(-c3ccccc3)nc3ccccc23)cc1OC	·	·	i	·	·	23.1µM*
CC(C)CC[n+]1ccn(-c2nc3ccccc3nc2[N-]S(=O)(=O)c2ccccc2)c1	-7.2%	3.3%	i	-3.8%	-6.7%	i
COc1ccccc1NC(=O)CCNC(=O)C1CCN(S(=O)(=O)c2ccccc2)CC1	4.0%	5.8%	i	·	·	i
Cc1[nH]nc2c1C(c1cc(Br)cs1)C(C#N)=C(N)O2 (stereo not given)	?	?	13µM*	?	?	16.4µM*
CCOc1cc(C)c(S(=O)(=O)NCCCn2ccnc2)cc1C	-9.9%	-14.6%	i	-1.4%	-11.8%	i
CCN1/C(=C/c2ccc3ccccc3[n+]2CC)C=Cc2ccccc21	8.2µM*	6.51µM*	0.82µM*	-1.0%	0.5%	?
O=[N+]([O-])c1ccc(/C=C/c2ccnc3ccccc23)cc1	·	·	?	·	·	i
COc1ccc(C(=O)NCCN(C)C)c2nc3ccccc3cc12	20.6µM*	?	?	21.1%	?	8.2µM*
Cc1ccc(NC(=O)CN(C)C(=O)c2ccc(NS(=O)(=O)c3cccc([N+](=O)[O-])c3)cc2)cc1	-0.9%	-8.0%	i	-6.8%	1.9%	i
O=C(NCCOc1ccc2ccccc2c1)c1cncc(Br)c1	1.4%	-4.8%	i	-1.2%	-0.5%	i
CC(C)OCCCNC(=O)c1ccc2c(c1)N(Cc1c(F)cccc1Cl)C(=O)c1ccccc1S2	·	·	i	·	·	i
O=S(=O)(c1ccc2c(c1)OCCO2)N1CCC(c2nc3ccccc3[nH]2)CC1	?	-5.3%	?	3.4%	-2.2%	14.6µM*
Cc1ccc(NC(=O)CSc2nc(-c3ccccc3Cl)nc3cc(=O)[nH]n23)c(C)c1	·	·	i	·	·	i

Screens from PubChem.
